# Sampled rows, rich in hits. Any-hit rate of the full collection: about 18%.
# TDP1 cell CPT – growth inhibition of DT40 Tdp1-/-;hTDP1 cells with camptothecin (screen for TDP1 inhibitors). chicken DT40 Tdp1-/-;hTDP1 cells + 20 nM CPT, ATP luminescence, 48 h. Potency, µM (titrated, usually from 46.2 µM), for inactives: at the highest dose activity change, negative = growth inhibition, actives largely listed as inhibitors. 420,000 compounds, 12% hits. AID 686979; also: potency is read from the fitted curve at half-maximal effect; % is scaled to controls: 0 for no effect and ±100 for the full control effect; nearly all actives have a fitted effect of over 55% in size
#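 Chicken DT40 Tdp1-/- cells stably complemented with human TDP1 were seeded at 400 cells/well in medium containing 20 nM camptothecin, exposed to pin-transferred compounds, and grown at 37 °C for at least 48 hr. Viability was read as ATP luminescence.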
# IL-1B inflam inh – inflammasome signaling inhibition, IL-1 beta readout. 360,000 compounds, 4.7% hits. AID 743279. THP-1 LPS/ATP IL-1B secretion, AlphaLISA, 16 h; hits give low values. activity change, % at 57.5 µM; in the data active = activity change below about -50%; inconclusive = mostly about -30% to -49%; also: % is scaled to controls: 0 for no effect and ±100 for the full control effect
#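 THP-1 cells pretreated 1 hr with compounds (up to 57.5 uM final), then stimulated with LPS (250 ng/mL final) plus ATP (1.25 mM final); secreted IL-1B measured by AlphaLISA after 16 hr, decreased signal indicating inhibition.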
# TDP1 block – blocks human tyrosyl-DNA phosphodiesterase 1; 350,000 compounds, 0.28% hits; AID 485290; Q9NUW8; recombinant TDP1, AlphaScreen DNA substrate cleavage; Potency, µM (series often up to 130 µM), without a hit: at the top dose activity change, negative = inhibition, actives largely listed as inhibitors; also: potency is read from the fitted curve at half-maximal effect; % is scaled to controls: 0 for no effect and ±100 for the full control effect; nearly all actives have a fitted effect of over 40% in size
# Target sequence (Q9NUW8 whole entry, looked up): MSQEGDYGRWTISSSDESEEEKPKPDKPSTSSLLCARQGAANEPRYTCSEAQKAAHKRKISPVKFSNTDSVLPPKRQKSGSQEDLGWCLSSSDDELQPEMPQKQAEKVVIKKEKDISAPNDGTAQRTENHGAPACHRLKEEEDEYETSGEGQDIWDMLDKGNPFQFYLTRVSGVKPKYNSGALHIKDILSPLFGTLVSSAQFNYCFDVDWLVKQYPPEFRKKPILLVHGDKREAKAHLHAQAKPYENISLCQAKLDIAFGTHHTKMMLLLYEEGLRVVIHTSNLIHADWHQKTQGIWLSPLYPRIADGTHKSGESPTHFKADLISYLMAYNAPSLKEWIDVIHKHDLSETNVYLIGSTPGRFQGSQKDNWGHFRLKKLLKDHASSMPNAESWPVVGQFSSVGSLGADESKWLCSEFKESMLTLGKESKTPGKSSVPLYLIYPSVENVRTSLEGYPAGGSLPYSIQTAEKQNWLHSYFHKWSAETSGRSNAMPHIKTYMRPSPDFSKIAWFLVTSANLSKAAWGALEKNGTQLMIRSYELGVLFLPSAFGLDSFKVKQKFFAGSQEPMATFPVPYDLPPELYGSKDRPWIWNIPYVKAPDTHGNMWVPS
#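 Recombinant human Tdp1 (E. coli-expressed, 1 nM final) preincubated with compounds 15 min at room temperature, then 5'-biotin/3'-phosphotyrosine-FITC DNA substrate (15 nM final) added for 5 min. AlphaScreen beads (10 ug/ml final) added 10 min; cleavage lowers signal.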
# TGFb inhibitor – blocks TGF-b signaling; AID 588855; HepG2 CAGA-GFP TGF-b/SMAD3 reporter, GFP fluorescence, 18 h; TGF-beta stimulated, 500 pg/mL final; Potency, µM (series often up to 46.1 µM), inactives show at the highest dose activity, negative = inhibition, most hits filed as inhibitors; 410,000 compounds, 1.2% hits; also: potency is read from the fitted curve at half-maximal effect; % is scaled to controls: 0 for no effect and ±100 for the full control effect; nearly all actives have a fitted effect of over 65% in size
#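 HEPG2 CAGA-GFP, 1000 cells/well; 2 h settle, 37 C; cpd via pin tool; TGF-b 500 pg/mL final; 18 h, 37 C; GFP imaging ex488/em500-530; %Activity normalised to -TGF-b and +DMSO controls; CRC fit, curve class.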
# HepG2 viability – HepG2 cytotoxicity, counter-screen for TGF-b inhibitors; HepG2 CAGA-GFP viability, ATP luminescence, 18 h; Potency, µM (highest dose often 46.1 µM), without a hit: top-dose activity change, negative = cytotoxicity, hits mostly cytotoxic; 410,000 compounds, 0.76% hits; AID 588856; also: potency is read from the fitted curve at half-maximal effect
#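 CellTiter-Glo luminescence gave cytotoxicity after 18 hours at 37 degrees C. The cells were HepG2 CAGA-GFP in 1% FBS DMEM, stimulated with 500 pg/mL TGF-beta after compound addition. %Activity was normalised to no-cell wells (complete cell-killing) and DMSO (no toxicity), and curves were fitted and classified.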
# DT40 TDP1 no CPT – qHTS for Inhibitors of human tyrosyl-DNA phosphodiesterase 1 (TDP1): qHTS in cells in absence of CPT | DT40 Tdp1-/- hTDP1 cells, no CPT, ATP luminescence, 48 h | Potency, µM (titrated, usually from 46.2 µM), inactives show top-dose activity change, negative = growth inhibition, most hits filed as inhibitors | 420,000 compounds, 15% hits; also: potency is read from the fitted curve at half-maximal effect; % is scaled to controls: 0 for no effect and ±100 for the full control effect; nearly all actives have a fitted effect of over 55% in size
#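 Growth of hTDP1-complemented DT40 Tdp1-knockout cells is measured by ATP luminescence after at least 48 hr compound exposure at 37 °C, with DMSO substituting for the 20 nM CPT used in the parallel screen.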
# * hit, by the source's call; ? = inconclusive; · = not tested or not shown; [ ] = another dose, or the depositor's remark. Unless noted, calls follow the shape of the dose curve; as a rule, active = well fitted curve in the direction sought with a large enough effect; inconclusive = small, poorly fitted or top-dose-only effect, or another doubt; inactive = no such curve, though single readings can be large; an effect the other way counts as inactive or inconclusive.
SMILES,TDP1 cell CPT,IL-1B inflam inh,TDP1 block,TGFb inhibitor,HepG2 viability,DT40 TDP1 no CPT
COc1cccc(OC)c1OCCCCc1c(C)n[nH]c1C,26µM*,2,2%,-13%,-21%,?
COc1ccnc2c1c(=O)n(Cc1ccc(Cl)cc1Cl)c(=O)n2C,-3%,-22,6%,11%,4%,-2%
CC1(C(=O)NS(=O)(=O)C2CC2)CCCN(C(=O)COc2ccccc2)C1 (configuration not stated),?,40,·,1%,-1%,?
CN(CC(=O)Nc1ccc(F)c(F)c1F)C(=O)C1CCC1,-17%,12,-10%,7%,12%,-9%
CC(C)CCNc1ncnc2c1cnn2Cc1ccccc1Cl,29µM*,-15,·,-1%,-18%,?
Cn1cnc(S(=O)(=O)N2CCCCC2c2cc(C(=O)Nc3cccc(C#N)c3)no2)c1 (configuration not stated),?,-22,·,-26%,-10%,-7%
Cc1cc(C)c(NC(=O)CCCN2C(=O)COc3ccc(C)cc32)c(C)c1,?,·,8%,·,-46%,16µM*
C(#Cc1ccc(C#CCN2CCCC2)cc1)CN1CCCC1,?,-15,-3%,12%,-28%,21µM*
Cc1cccc(NC(=O)CN2CCN(C(=O)c3oc4c(Cl)cccc4c3C)CC2)c1C,?,-4,1%,-32%,-40%,?
O=C(COc1cccnc1[N+](=O)[O-])N1CCC(Cc2ccccc2)CC1,?,-68*,0%,-4%,10%,?
COC(=O)C/C=C1\c2ccccc2[C@H](OC)[C@H]1C,·,·,6%[21 µM],·,·,·
O=C(CN(Cc1ccco1)C(=O)CNS(=O)(=O)c1ccc(Cl)cc1)NCc1ccco1,?,-20,2%,0%,12%,-7%
COC(=O)N1CCCCC1c1cc(C(=O)NCc2ccc(F)cc2)no1 (configuration not stated),-6%,-5,·,27%,4%,-9%
COc1ccc(NC(=O)c2cccc(N3CCCS3(=O)=O)c2)cc1OC,?,·,-3%,0%,0%,-15%
O=C(NCCCc1nc2ccccc2n1Cc1ccccc1Cl)C1CCCCC1,23µM*,·,0%,-13%,-8%,18µM*
CCOc1ccccc1NC(=O)CSc1nncc2ccccc12,2%,-84*,10%,9%,-7%,-25%
COc1cc(OC)cc(C2=Cc3ccccc3C(CC(C)=O)N2c2ccc(C#CC3(N)CCCCC3)cc2)c1 (configuration not stated),?,-19,·,·,·,?
Cc1n[nH]c(C)c1CCCCOc1ccccc1F,-28%,?,·,-11%,-16%,?
Cc1ccc(OCC(=O)Nc2ccccc2C(=O)OCc2cc(=O)n3ccsc3n2)cc1C,-14%,·,4%,1%,2%,-14%
CCOC(=O)C(C)(C)Sc1ncnc2nc[nH]c12,?,-20,5%,?,-3%,-10%
CN1CCN(CC(=O)NC(=O)NC2CCCCC2)CC1,6%,-6,0%,0%,-4%,2%
Cc1csc(=O)n1CC(=O)OCC(=O)Nc1ccc(F)c(F)c1,-16%,-10,0%,-7%,2%,-3%
CCCc1nc2sc3c(SCC(=O)NCc4ccco4)ncnc3c2c2c1CCC2,?,-6,20µM*,14%,-48%,18µM*
c1ccc(CNc2nc(-c3ccccn3)nc3ccccc23)cc1,3.7µM*,-71*,·,0%,-9%,3.7µM*
Cc1ccc2nc(NC(=O)c3ccc(Cl)s3)sc2c1,21µM*,-13,1%,0%,2%,?
SMILES,TDP1 cell CPT,IL-1B inflam inh,TDP1 block,TGFb inhibitor,HepG2 viability,DT40 TDP1 no CPT
N#C[C@@H]1N(Cc2ccccc2)C(=O)[C@H]2CC3C=CC21O3 (some centres not stated),?,-14,0%,-20%,-17%,?
Cc1ccc2nc(Nc3ccc(C)c(F)c3)c3nncn3c2c1,18µM*,·,0%,-25%,-22%,15µM*
COc1cc2c(cc1OC)CN(CCC(C)c1ccc(Cl)cc1)CC2 (configuration not stated),15µM*,-21,·,?,-24%,16µM*
CCOCCCn1c(SCC(=O)Nc2ccccc2OC)nc2ccccc2c1=O,?,-1,1%,-15%,-4%,16µM*
C[C@H](CO)N1C[C@H](C)[C@@H](CN(C)C(=O)Nc2ccc(C(F)(F)F)cc2)Oc2ccc(NS(=O)(=O)c3ccc(F)cc3)cc2C1=O,?,-23,1%,?,-4%,23µM*
O=C(NCCc1c[nH]c2ccccc12)Nc1ccccc1C(F)(F)F,23µM*,·,5%,-16%,-19%,?
Cc1c(Br)c(C(F)(F)F)nn1CC(=O)N(C)C1CCCCC1,-7%,12,·,-12%,5%,-2%
Cc1onc(-c2ccccc2)c1C(=O)OCCOc1ccc([N+](=O)[O-])cc1[N+](=O)[O-],?,-24,·,14µM*,-30%,21µM*
CCCCC1CC2=C(C(=O)OC(C)(C)O2)C(c2ccc3ccccc3c2)O1 (configuration not stated),?,0,·,?,-46%,?
CC1CCCCN1C(=O)CSc1nnc(-c2cccc(Cl)c2)o1 (configuration not stated),16µM*,·,-5%,6%,-1%,?
O=C(CSc1nnnn1C1CCCC1)c1ccc2c(c1)OCCO2,21µM*,?,-1%,1%,-2%,?
CC(=O)c1cn(CCOc2ccc(F)cc2)c2ccccc12,15µM*,0,·,?,-15%,?
COc1ccc(C)cc1Nc1n[n+](-c2ccccc2)c(-c2ccc(C(=O)O)cc2)s1,-7%,39,·,14%,23%,-9%
Cc1cc(N2CCOCC2)nc2ccc(NC(=O)CCC(=O)N3CCN(c4ccccc4)CC3)cc12,?,14,7%,-2%,-24%,?
CCOc1ccc(N=Nc2ccc(O)c3ncccc23)cc1,?,82,·,0%,-16%,?
